Reference: PubChem BioAssay AID2732 (Emory University Molecular Libraries Screening Center, 2010)
“And” between values parts separate entries of the source, which are not always exact repeats. Equal entries are not always repeated. Hit rate of the full screen: of about 220,000 compounds, about 8,200 (3.7%) were called active.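 The calls were made as follows: active = compounds that reduced the stress-induced luciferase reporter signal by more than about 70% of percent inhibition (limit read from the data); inactive = the rest.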 Only a selection was taken, and actives are over-represented in it overall. Some structures have more than one record in an assay (separate samples or runs), and their calls can disagree.

experiment: blockers of ER-stress CHOP reporter expression – cell-based, unfolded protein response, luciferase reporter, primary screen (AID 2732); conditions: CHO-K1 CHOP-promoter luciferase, tunicamycin-induced, 15-18 h; at 10 µM; stronger effect = higher value;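 also: 0% = tunicamycin plus vehicle and 100% = wells without tunicamycin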

Row | SMILES | inhibition
1 | CCCC(=O)Nc1ccc(C(=O)NCCCn2ccnc2)cc1 | 73.7% (active)
2 | CCCN1CNC(=S)N(CCc2ccccc2)C1 | 1.62% (inactive)
3 | COc1ccc(C(=O)N/N=C(\C)CC(=O)Nc2ccc(Cl)cn2)cc1 | 4.2% (inactive)
4 | COc1ccc(CCN(C)CCN2C(=O)c3ccccc3C2=O)cc1OC | -9.23% (inactive)
5 | NC(=O)c1ccc(NC(=O)COC(=O)c2ccc([N+](=O)[O-])cc2)cc1 | 4.31% (inactive)
6 | CCOc1ccc(Cn2c(SCCCCC#N)nc3c2c(=O)n(C)c(=O)n3C)cc1OCC | 17.3% (inactive)
7 | Cc1ccc(-n2ncc3c(N4CCN(c5ccc(F)cc5)CC4)ncnc32)c(C)c1 | 83.8% (active)
8 | C=C1CCN([C@H](C(=O)NCc2cc(OC)c(OC)c(OC)c2)C(C)C)S(=O)(=O)c2ccccc21 | -3.31% (inactive)
9 | Cc1ccc(-c2nn(-c3ccccc3)cc2/C=N/NC(=O)c2ccc3c(c2)OCO3)cc1 | 22.2% (inactive)
10 | CCCCNC(=O)c1c[nH]c2ccc(S(=O)(=O)Nc3ccc(OCC)cc3)cc2c1=O | 100% (active)
11 | O=S(=O)(c1ccc2c(c1)OCCO2)N1CCc2ccccc21 | 32.4% (inactive)
12 | Cc1cc(C(=O)Nc2ccccc2N2CCOCC2)c2ccccc2n1 | 26.9% (inactive)
13 | Oc1ccc2ccccc2c1N=Nc1nccs1 | -57.9% (inactive)
14 | Cc1ccc(NC(=S)N2CCCC(c3ccccc3)=N2)cc1 | 16.8% (inactive)
15 | COc1ccc(Nc2nc(NCc3ccco3)nc(N/N=C/c3ccccc3Cl)n2)cc1 | -19.9% (inactive)
16 | Cc1ccc(-c2csc(NC(=O)Cn3[nH]c(=O)c4ccccc4c3=O)n2)cc1 | 80% (active)
17 | C=CCNc1ncnc2ccc(Br)cc12 | 27.4% (inactive)
18 | COc1cccc(NC(=O)NCc2ccc(F)cc2)c1 | 5.22% (inactive)
19 | CCN1CCN(c2nc(Nc3cc(OC)ccc3OC)nc(Nc3cc(OC)ccc3OC)n2)CC1 | -5.76% (inactive)
20 | N/C(=N\OC(=O)CCCC(=O)O)c1ncc(C(F)(F)F)cc1Cl | 6.09% (inactive)
21 | COc1ccc2[nH]c(C(=O)Nc3ccccc3Cl)cc2c1 | 2.73% (inactive)
22 | O=C(CN1CCN(C2CCCCC2)CC1)Nc1ccccc1N1CCCCC1 | 59.2% (inactive)
23 | Nc1ccc(Oc2ccc(Cl)cc2)cc1 | 33.6% (inactive)
24 | CCOC(=O)N1CCN(C(=O)CSc2nc(C)nc3c2c(=O)n(C)c(=O)n3C)CC1 | 28.2% (inactive)

Row | SMILES | inhibition
25 | CCOC(=O)/C(C#N)=C/c1ccc(N2CCN(Cc3ccccc3)CC2)cc1 | 5.69% (inactive)
26 | CC(=O)OCCOCn1cnn2c(=O)c(Br)c(C)nc12 | 7.79% (inactive)
27 | O=C(CN1CCN(Cc2ccccc2)CC1)NC(c1ccccc1)c1ccccc1 | -8.53% (inactive)
28 | O=C(Nc1ccc2oc(-c3ccc4ccccc4c3)nc2c1)c1cccs1 | -26.2% (inactive)
29 | COc1cccc(NC(=O)CN2CCN(c3nc(-c4cccc(OC)c4)cs3)CC2)c1 | 19.3% (inactive)
30 | COCCn1c(SCC(=O)c2[nH]c(C)c(C(C)=O)c2C)nc2ccccc2c1=O | -9.67% (inactive)
31 | CCc1nnc(NC(=O)c2cccc(S(=O)(=O)N(C)c3ccc(OC)cc3)c2)s1 | 28.5% (inactive)
32 | CC(Sc1nc2c([nH]c3ccccc32)c(=O)n1C)c1ccccc1 (centres undefined) | 94.8% (active)
33 | Brc1ccc(-c2nn[nH]n2)cc1 | 6.83% (inactive)
34 | O=C(NCC1CCCO1)c1ccccc1-c1nc(-c2ccccc2Cl)no1 (centres undefined) | -0.61% (inactive)
35 | COc1cccc(/C=N/NC(=O)c2cccc([N+](=O)[O-])c2)c1OS(=O)(=O)c1ccc(C)cc1 | 0.84% (inactive)
36 | CCOC(=O)N1CCN(CC(=O)Nc2cc(C)nn2-c2nc3ccccc3s2)CC1 | -20.6% (inactive)
37 | COCCNC(=S)N1CCN(C)CC1 | -18.1% (inactive)
38 | S=c1[nH]nc(-c2cc(-c3ccccc3)n[nH]2)n1/N=C/c1c2ccccc2cc2ccccc12 | 74% (active)
39 | Cc1cnc(NC(=O)c2ccccn2)s1 | 8.8% (inactive)
40 | O=C(/C=C/c1ccc(Cl)cc1)N1CCN(c2ccccc2[N+](=O)[O-])CC1 | 32.3% (inactive)
41 | O=C(NCCN1CCN(Cc2ccccc2)CC1)c1cc2c(=O)[nH]c3ccccc3c2s1 | 21.6% (inactive)
42 | Cc1ccc(C2=NN(C)c3nc4ccccc4n3C2)cc1 | 86.3% (active)
43 | Cc1cccc(NC(=O)c2sc(-c3ccccc3)nc2-c2ccc([N+](=O)[O-])cc2)c1 | 31.6% (inactive)
44 | O=C(Cc1ccccc1)Nc1c(Cl)ccc2nsnc12 | -1.48% (inactive)
45 | OC(c1nnc(-c2ccccc2)o1)c1cccs1 (centres undefined) | -26.1% (inactive)
46 | Cc1ccc2c(c1)nnc1nnc(SCC(=O)O)n12 | 3.13% (inactive)
47 | COc1ccc(C(=O)NCC(=O)N/N=C/c2ccc([N+](=O)[O-])o2)cc1OC | -82.2% (inactive)
48 | Nc1nc(O)c(CC(=O)O)s1 | 9.65% (inactive)

Row | SMILES | inhibition
49 | CCN(CC)CCC(c1ccc2c(c1)OCO2)c1c(OC)cc(OC)c2c(-c3ccccc3)cc(=O)oc12 (centres undefined) | -37.9% (inactive)
50 | COC(=O)Cc1ccc(Oc2ncc(C(F)(F)F)cc2Cl)cc1 | 29.9% (inactive)
51 | CN1CCN(C2=NCCO2)CC1 | 2.43% (inactive)
52 | CC(=O)c1ccc(NC(=O)Nc2ccc([N+](=O)[O-])cc2C)cc1 | 51.8% (inactive)
53 | O=C(NC1CCCCC1)c1cc(C2CC2)on1 | 1.58% (inactive)
54 | CCNS(=O)(=O)c1ccc(NC(=O)Nc2cccc(OC)c2)cc1 | -10.9% (inactive)
55 | CSc1nc2sc3c(c2c(=O)[nH]1)CCc1ccccc1-3 | 106% (active)
56 | Cc1ccc(Cn2c(NC(=O)c3ccco3)nc3ccccc32)cc1 | 80.3% (active)
57 | CCOC(=O)c1ccc(NC(=O)c2nc[nH]c2C(=O)N[C@@H](CCCCNC(=O)OC(C)(C)C)C(=O)OC(C)(C)C)cc1 | 44.5% (inactive)
58 | O=S(=O)(c1ccc(Br)cc1)c1nc(-c2ccccc2)oc1NCc1cccnc1 | 72.4% (active)
59 | Cn1cccc1-c1nc2ccccc2n1C | -2.65% (inactive)
60 | CCc1nc(C)ccc1OCC(=O)N(CC)CC | 18.9% (inactive)
61 | O=[N+]([O-])c1ccc2nc(-c3ccccn3)[nH]c2c1 | -8.07% (inactive)
62 | CCCCCC(O)c1cccc(OCc2ccc3ccccc3n2)c1 (centres undefined) | 88.4% (active) and -8.07% (inactive)
63 | O=C1N/C(=N\N=C\c2ccco2)SC1Cc1ccc(F)cc1 (centres undefined) | 2.81% (inactive)
64 | O=C(Nc1nc2ccc([N+](=O)[O-])cc2s1)c1ccncc1 | -12.2% (inactive)
65 | CCOC(=O)NNC(=O)c1ccc(Cl)cc1 | -19.9% (inactive)
66 | O=C(c1ccc(CN2CCOCC2)cc1)N1CCN(c2ccccc2F)CC1 | -5.7% (inactive)
67 | COc1ccc(Nc2cc(Cl)ccc2C(=O)O)cn1 | 9.7% (inactive)
68 | O=C(NCc1ccccc1Cl)NC(=O)c1csc([N+](=O)[O-])c1 | -5.11% (inactive)
69 | COc1cc(C=O)c(Br)cc1OCC(=O)NCc1ccccc1 | 18% (inactive)
70 | O=c1[nH]c2ccccc2n2c(-c3ccccc3)nnc12 | 10.4% (inactive)
71 | Cc1ccc(-n2[nH]c(C)c(/C=N/NC(=O)c3cccc([N+](=O)[O-])c3)c2=O)cc1C | 85.8% (active)
72 | Cc1cccc(N=C2NC(=O)/C(=C/c3cn(C)c4ccccc34)S2)c1 | 14% (inactive)

Row | SMILES | inhibition
73 | Cc1cccc(NC(=O)c2cccc(C(F)(F)F)c2)c1 | 2.04% (inactive)
74 | COc1cc(/C=C(\C#N)C(=O)Nc2ccc3ccccc3c2)c([N+](=O)[O-])cc1OC | -24.5% (inactive)
75 | O=[N+]([O-])c1ccc(N/N=C2/CCCCC2c2ccccn2)c([N+](=O)[O-])c1 (centres undefined) | 80.1% (active)
76 | CCOC(=O)C1=C(CN2CCCCCC2)NC(=O)NC1c1cccc([N+](=O)[O-])c1 (centres undefined) | -12.3% (inactive)
77 | O=S(=O)(Nc1ccc(OC(F)(F)F)cc1)c1cccc2nonc12 | -2.82% (inactive)
78 | Cc1nn(Cc2ccc(Cl)c(Cl)c2)c(C)c1NC(=O)c1cc(C2CC2)on1 | 82.7% (active)
79 | Cc1ccc(/C=N/NC(=O)CN2CCN(Cc3ccccc3)CC2)s1 | 13.5% (inactive)
80 | CCCCNc1nc2c(c(=O)n(C)c(=O)n2C)n1Cc1cccc(OC)c1 | 17.1% (inactive)
81 | CC(C)(C)NC(=O)Cn1nnc(-c2ccccc2Cl)n1 | 2.55% (inactive)
82 | CSC1=NCCN1C(=O)Cc1cccc2ccccc12 | 13.7% (inactive)
83 | Cc1ccc(OC(=O)c2c(C)nn(-c3ccccc3)c2C)cc1 | 5.12% (inactive)
84 | O=C(Nc1nc2ccc(S(=O)(=O)N3CCCC3)cc2s1)C1CCCO1 (centres undefined) | 9.58% (inactive)
85 | Nc1nnc(SCC(=O)NC2CCCc3ccccc32)s1 (centres undefined) | 12.6% (inactive)
86 | COc1ccc(NC(=S)NCCNC(C)=O)cc1 | -5.59% (inactive)
87 | Cc1coc2cc3oc(=O)c(CCC(=O)O)c(C)c3cc12 | -3.28% (inactive)
88 | CC(=O)N1N=C(c2ccncc2)OC1(Cc1ccccc1)Cc1ccccc1 | -11.2% (inactive)
89 | CCN(c1ccc(NC(=O)COC(=O)CCc2nc3ccccc3n2-c2ccccc2)cc1)C(C)C | 79% (active)
90 | OC(c1ccccc1)C(CN1CCOCC1)c1ccccc1 (centres undefined) | 9.34% (inactive)
91 | CCc1ccc(NC(=O)N[C@H](C(=O)O)C(C)CC)cc1 (some centres undefined) | -4.67% (inactive)
92 | Cc1ccc(S(=O)(=O)N2CCN(C(=O)c3cccs3)CC2)cc1 | 18.5% (inactive)
93 | CNCC(O)c1ccc(O)c(O)c1 (centres undefined) | -0.79% (inactive)
94 | CCOc1ccc(Nc2nc(Cl)nc(N3CCN(c4ccc(OC)cc4)CC3)n2)cc1 | 72.4% (active)
